“And” between values parts separate entries of the source, which are not always exact repeats. Equal values may be shown once.
Test system: F380Y
Assay: BK channel mutant inhibitors and activators – cell-based, U2OS BacMam, thallium flux, beta subunits, selectivity assay, profiling panel (AID 1259406);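 further: initial slope of Thallos dye fluorescence rise after thallium is added; log ratio against the mean of 0.3% DMSO vehicle wells on the same plate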
Settings: U2OS BacMam BK variants, at 30 µM;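 active means thallium flux through the channel raised or lowered by more than 3 SD from vehicle-only wells, actives on both sides; inactive means the rest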

Log fold change Tl+ flux, inactive:
O=C1CN2Cc3c(ccc(Cl)c3Cl)N=C2N1 -0.00116
COC(=O)C[C@](O)(CCCC(C)(C)O)C(=O)O[C@@H]1C(OC)=C[C@]23CCCN2CCc2cc4c(cc2[C@H]13)OCO4 0.0231
CNCC[C@H](Oc1cccc2ccccc12)c1cccs1 -0.075
O=c1[nH]c(=O)n(C2CCCO2)cc1F (stereo not given) -0.0407
CSc1nc2cc(Oc3cccc(Cl)c3Cl)c(Cl)cc2[nH]1 -0.0619
CN(C)CCc1c[nH]c2ccc(Cn3cncn3)cc12 -0.0521
COc1ccc(C[C@H](C)NC[C@@H](O)c2ccc(O)c(NC=O)c2)cc1 -0.0497
CC(C)C[C@H](NC(=O)[C@@H](O)[C@H](N)Cc1ccccc1)C(=O)O -0.0323
C[C@@H](c1ncncc1F)[C@](O)(Cn1cncn1)c1ccc(F)cc1F 0.0491
CN(C)CCCC1(c2ccc(F)cc2)OCc2cc(C#N)ccc21 (stereo not given) 0.0263 and 0.0749
CCOC(=O)c1ccc(OC(=O)CCCCCN=C(N)N)cc1 -0.0684
Cc1c(C(=O)NN2CCCCC2)nn(-c2ccc(Cl)cc2Cl)c1-c1ccc(I)cc1 0.00861
CC(C)NCC(O)c1ccc(NS(C)(=O)=O)cc1 (stereo not given) 0.0283
O=C(NC(=O)c1ccccc1Oc1ccc(Cl)cc1Cl)Nc1cc(Cl)cc(Cl)c1 0.0204
CC(=O)NC[C@H]1CN(c2ccc(N3CCOCC3)c(F)c2)C(=O)O1 0.0386
